Measured values taken from publication PMC5540273 (PLoS ONE, 2017).
Read-outs that look alike come from different tables or passages of the source.

Experiments:
[1] = tested on: LCK; conditions: concentration: 1 μM, replicates: in singlicate; n = 1
[2] = tested on: LIMK1; conditions: concentration: 1 μM, replicates: in singlicate; n = 1
[3] = tested on: LIMK2; conditions: concentration: 1 μM, replicates: in singlicate; n = 1
[4] = tested on: T1, LKB1; conditions: concentration: 1 μM, replicates: in singlicate; n = 1
T1 construct: gene STK11

[5] = tested on: T2, LOK; conditions: concentration: 1 μM, replicates: in singlicate; n = 1
T2 construct: gene STK10

[6] = tested on: LRRK2; conditions: n = 1
[7] = tested on: LTK; conditions: n = 1
[8] = tested on: LYN; conditions: concentration: 1 μM, replicates: in singlicate; n = 1
[9] = tested on: T3, LZK; conditions: concentration: 1 μM, replicates: in singlicate; n = 1
T3 construct: gene MAP3K13

[10] = tested on: MAK; conditions: concentration: 1 μM, replicates: in singlicate; n = 1
[11] = concentration: 1 μM, replicates: in singlicate
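Also: KINOMEscan kinase panel screen.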

Row | Structure (SMILES) | %Inh [1] [%] | %Inh [2] [%] | %Inh [3] [%] | %Inh [4] [%] | %Inh [5] [%] | %Inh [6, 11] [%] | %Inh [7, 11] [%] | %Inh [8] [%] | %Inh [9] [%] | %Inh [10] [%] | %Inh ([6]; 1 µM) [%] | %Inh ([7]; 1 µM) [%]
1 | Nc1ncc(-c2ccc3nccc(-c4ccncc4)c3c2)cc1S(=O)(=O)N1CCCCC1 [GSK1693850] | 24 | 0 | 22 | 0 | 7 | 0 | 6 | 16 | 0 | 16 |  | 
2 | CNc1nccc(-c2ccc3c(N)n[nH]c3c2)n1 [GSK2206003] | 19 | 0 | 0 | 5 | 23 | 1 | 27 | 0 | 0 | 29 |  | 
3 | O=C(O)C(F)(F)F.O=c1[nH]ccc2nc(N[C@@H]3CCNC3)nc(Nc3ccc4c(c3)S(=O)(=O)CC4)c12 [GSK2181306] | 40 | 0 | 0 | 2 | 97.2 | 94.5 | 29 | 7 | 6 | 93.5 |  | 
4 | COC(=O)Nc1nc2cc(Oc3ccc(NC(=O)Nc4cccc(SC)c4)cc3)ccc2[nH]1.Cl [GW697999] | 68 | 0 | 4 | 17 | 99.4 | 18 | 0 | 24 | 23 | 14 |  | 
5 | Cc1nn2c(=O)cc(N3CCO[C@H](C)C3)nc2n1Cc1cccc(Cl)c1Cl [GSK2373693] | 13 | 0 | 0 | 0 | 0 | 18 | 27 | 0 | 0 | 15 |  | 
6 | O=C(Nc1c(F)cccc1F)c1cc(C(=O)c2ccccc2F)c[nH]1 [GSK1326180] | 8 | 3 | 0 | 0 | 28 | 6 | 0 | 0 | 0 | 0 |  | 
7 | CN(C)c1ncnc2nc[nH]c12 [SKF-31736] | 0 | 0 | 0 | 0 | 2 |  | 0 | 0 | 8 | 0 | 0 | 
8 | COc1cccc2c(-c3ccncc3)c(-c3ccc(F)cc3)nn12 [GW468513] | 23 | 0 | 0 | 0 | 0 | 48 | 28 | 0 | 0 | 27 |  | 
9 | Cn1cc(-c2ccc3c(c2)CCN3C(=O)Cc2cc(F)cc(F)c2F)c2c(N)ncnc21 [GSK2634140] | 58 | 0 | 0 | 0 | 91.8 | 0 | 24 | 0 | 0 | 23 |  | 
10 | CN1CCN(Cc2ccc(NC(=O)Nc3ccc(N(C)c4ccnc(Nc5ccc(CS(C)(=O)=O)cc5)n4)cc3)cc2)CC1.Cl [GW827654] | 82 | 27 | 31 | 17 | 99.9 | 0 | 46 | 70 | 42 | 34 |  | 
11 | COc1cccc(C2=C(Nc3cccc(O)c3)C(=O)NC2=O)c1 [SB-390771] | 11 | 9 | 18 | 0 | 0 | 0 | 6 | 24 | 0 | 25 |  | 
12 | COc1cccc(-c2nc(-c3ccccc3)[nH]c2-c2ccncc2)c1 [SB-610250] | 16 | 20 | 0 | 4 | 0 | 14 | 0 | 0 | 0 | 47 |  | 
13 | Cc1ccccc1CC(=O)N1CCc2cc(-c3cn(C)c4ncnc(N)c34)ccc21 [GSK2603346] | 30 | 0 | 0 | 0 | 89 | 21 | 23 | 0 | 0 | 1 |  | 
14 | Cl.Cl.NCC(NC(=O)c1cc(-c2cccnc2)c(-c2ccnc3[nH]ccc23)s1)c1ccccc1 (centres unmarked) [GSK1323434] | 33 | 0 | 0 | 22 | 0 | 0 | 0 | 0 | 77 | 21 |  | 
15 | CC(C)NCC(Cc1ccccc1)NC(=O)c1cc(Br)c(-c2ccnc3[nH]ccc23)s1.Cl.Cl (centres unmarked) [GSK1383281] | 11 | 0 | 11 | 0 | 0 | 0 | 0 | 0 | 0 | 34 |  | 
16 | CC(C)c1nc(-c2cccc(NS(=O)(=O)c3c(F)cccc3F)c2)c(-c2ccnc(Nc3ccc(N4CCOCC4)nc3)n2)s1.Cl [GSK1723980] | 99.7 | 100 | 100 | 4 | 99.1 | 18 | 0 | 97.8 | 52 | 70 |  | 

Row | Structure (SMILES) | %Inh [1] [%] | %Inh [2] [%] | %Inh [3] [%] | %Inh [4] [%] | %Inh [5] [%] | %Inh [6, 11] [%] | %Inh [7, 11] [%] | %Inh [8] [%] | %Inh [9] [%] | %Inh [10] [%] | %Inh ([6]; 1 µM) [%] | %Inh ([7]; 1 µM) [%]
17 | CN(C)CCOc1ccc(-c2cc(-c3ccc(Cl)c(O)c3)c(-c3ccncc3)[nH]2)cc1.Cl.Cl [SB-684387] | 86 | 13 | 11 | 20 | 84 | 17 | 0 | 28 | 41 | 41 |  | 
18 | CN(c1ccc(NC(=O)N2CCN(CCCN3CCOCC3)CC2)cc1)c1ccnc(Nc2ccc(CS(C)(=O)=O)cc2)n1.Cl [GW830899] | 16 | 2 | 6 | 0 | 72 | 0 | 0 | 0 | 0 | 0 |  | 
19 | CCNC(=O)/C=C/c1n[nH]c2cc(Sc3ccccc3C(=O)NC)ccc12 | 11 | 25 | 11 | 0 | 27 | 0 | 0 | 16 | 14 | 26 |  | 
20 | CC(C)c1nc(-c2ccc(F)c(NS(=O)(=O)c3c(F)cccc3F)c2)c(-c2ccnc(Nc3ccc(N4CCOCC4)nc3)n2)s1 [GSK1804250] | 99.6 | 100 | 100 | 0 | 99.3 | 9 | 6 | 93.8 | 58 | 24 |  | 
21 | Cc1ccc(O)cc1Nc1ccnc2ccc(C(C)(C)C)cc12 [GW856805] | 98.6 | 0 | 0 | 33 | 16 | 67 | 11 | 69 | 0 | 23 |  | 
22 | O=C(Nc1n[nH]c2nc(-c3ccccc3O)ccc12)C1CC1 [SB-711880] | 37 | 0 | 0 | 22 | 77 | 0 | 0 | 0 | 20 | 16 |  | 
23 | O=C(Nc1n[nH]c2cc(-c3cccs3)ccc12)C1CC1 [SB-731284] | 0 | 6 | 0 | 10 | 17 | 0 | 0 | 0 | 0 | 0 |  | 
24 | N#CC1(c2cccc(C(=O)Nc3cccc(Oc4ccc5nc(NC(=O)C6CC6)sc5n4)c3)c2)CC1 | 99.3 | 6 | 0 | 0 | 95.9 | 0 | 0 | 91.4 | 0 | 3 |  | 
25 | CN(c1ccc2c(c1)nc(NCc1ccccc1)n2C)c1ccnc(Nc2ccc(CS(C)(=O)=O)cc2)n1.Cl [GW811603] | 59 | 1 | 0 | 0 | 99.5 | 0 | 37 | 52 | 0 | 33 |  | 
26 | Cc1cc(-c2c(-c3ccc(F)cc3)ncn2CCCN2CCOCC2)nc(N)n1 [SB-222517] | 12 | 0 | 0 | 45 | 18 | 0 | 4 | 17 | 0 | 35 |  | 
27 | Cn1cc(-c2cnc(N)c3c(-c4ccc5c(c4)CCN5C(=O)Cc4ccccc4)csc23)cn1 [GSK2593074] | 93.8 | 49 | 55 | 0 | 98.9 | 3 |  | 65 | 0 | 0 |  | 0
28 | Nc1ncc(-c2cn[nH]c2)c2scc(-c3ccc4c(c3)CCN4C(=O)Cc3ccccc3)c12 [GSK2593067] | 96.5 | 17 | 49 | 2 | 98.6 | 52 | 67 | 80 | 0 | 10 |  | 
29 | COc1cccc(CC(=O)N2CCc3cc(-c4cn(C)c5ncnc(N)c45)ccc32)c1 [GSK2608899] | 34 | 0 | 35 | 4 | 98.5 | 0 | 36 | 22 | 0 | 2 |  | 
30 | COc1ccc(NC(=O)c2ccoc2)cc1-c1ccc(C(=O)NCC2CC2)cc1 [GW810437] | 0 | 2 | 0 | 52 | 28 | 20 | 16 | 0 | 19 | 13 |  | 
31 | COc1cc(Nc2ccnc3cc(-c4ccncc4)ccc23)cc(OC)c1OC.Cl [GW494610] | 98.6 | 0 | 0 | 0 | 96.9 | 27 | 24 | 67 | 31 | 20 |  | 
32 | NCCC(NC(=O)c1cc(Br)c(-c2ccnc3[nH]ccc23)s1)c1ccccc1.O=C(O)C(F)(F)F.O=C(O)C(F)(F)F (centres unmarked) [GSK1307810] | 12 | 12 | 30 | 29 | 0 | 14 | 0 | 7 | 30 | 30 |  | 
